# Measured values as given in article PMC9911399, “Two distinct binding modes provide the RNA-binding protein RbFox with extraordinary sequence specificity”.
# Where a chain is given by its changes, count along the chain named. Over roughly 16,000 sequences, “ka relative to ugcaugu” has its median near 0.0091; the highest 2% begin near 0.032. Shown is part of a subset that was picked to be rich in the highest values.
# T1: RBFOX1 RRM (Homo sapiens, UniProt Q9NWB1 109-208)
# T1 sequence: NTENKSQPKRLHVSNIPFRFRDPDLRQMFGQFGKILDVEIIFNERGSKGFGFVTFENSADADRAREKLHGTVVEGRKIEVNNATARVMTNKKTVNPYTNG
# B1: AUCUUGC (DNA:RNA)
# RNA: GGGAGACCGGAAUUCAGAUUGUCCAUCUUGCUUAAAUCCCGUCGUAGCCACCA
# DNA 1: CAATCTGAATTCCGGTCTCCC
# DNA 2: TGGTGGCTACGACGGGATT
# B2: AUGACCA (DNA:RNA)
# RNA: B1 RNA with C27G, U28A, U29C, G30C, C31A
# DNA 1: CAATCTGAATTCCGGTCTCCC
# DNA 2: TGGTGGCTACGACGGGATT
# B3: CUAAUUG (DNA:RNA)
# RNA: B1 RNA with A25C, C27A, U28A, G30U, C31G
# DNA 1: CAATCTGAATTCCGGTCTCCC
# DNA 2: TGGTGGCTACGACGGGATT
# B4: GGCCUGU (DNA:RNA)
# RNA: B1 RNA with A25G, U26G, U28C, C31U
# DNA 1: CAATCTGAATTCCGGTCTCCC
# DNA 2: TGGTGGCTACGACGGGATT
# B5: GAUUAGC (DNA:RNA)
# RNA: B1 RNA with A25G, U26A, C27U, U29A
# DNA 1: CAATCTGAATTCCGGTCTCCC
# DNA 2: TGGTGGCTACGACGGGATT
# B6: UGCAACU (DNA:RNA)
# RNA: B1 RNA with A25U, U26G, U28A, U29A, G30C, C31U
# DNA 1: CAATCTGAATTCCGGTCTCCC
# DNA 2: TGGTGGCTACGACGGGATT
# B7: GGGCCGG (DNA:RNA)
# RNA: B1 RNA with A25G, U26G, C27G, U28C, U29C, C31G
# DNA 1: CAATCTGAATTCCGGTCTCCC
# DNA 2: TGGTGGCTACGACGGGATT
# B8: CCUGUGC (DNA:RNA)
# RNA: B1 RNA with A25C, U26C, C27U, U28G
# DNA 1: CAATCTGAATTCCGGTCTCCC
# DNA 2: TGGTGGCTACGACGGGATT
# B9: CGUUUGC (DNA:RNA)
# RNA: B1 RNA with A25C, U26G, C27U
# DNA 1: CAATCTGAATTCCGGTCTCCC
# DNA 2: TGGTGGCTACGACGGGATT
# B10: UGUUCUG (DNA:RNA)
# RNA: B1 RNA with A25U, U26G, C27U, U29C, G30U, C31G
# DNA 1: CAATCTGAATTCCGGTCTCCC
# DNA 2: TGGTGGCTACGACGGGATT
# B11: UGUGUGC (DNA:RNA)
# RNA: B1 RNA with A25U, U26G, C27U, U28G
# DNA 1: CAATCTGAATTCCGGTCTCCC
# DNA 2: TGGTGGCTACGACGGGATT
# B12: CGUUCUG (DNA:RNA)
# RNA: B1 RNA with A25C, U26G, C27U, U29C, G30U, C31G
# DNA 1: CAATCTGAATTCCGGTCTCCC
# DNA 2: TGGTGGCTACGACGGGATT
# B13: UGUUUUG (DNA:RNA)
# RNA: B1 RNA with A25U, U26G, C27U, G30U, C31G
# DNA 1: CAATCTGAATTCCGGTCTCCC
# DNA 2: TGGTGGCTACGACGGGATT
# B14: UGUUUGC (DNA:RNA)
# RNA: B1 RNA with A25U, U26G, C27U
# DNA 1: CAATCTGAATTCCGGTCTCCC
# DNA 2: TGGTGGCTACGACGGGATT
# B15: CUGUUUG (DNA:RNA)
# RNA: B1 RNA with A25C, C27G, G30U, C31G
# DNA 1: CAATCTGAATTCCGGTCTCCC
# DNA 2: TGGTGGCTACGACGGGATT
# B16: CUGUCGU (DNA:RNA)
# RNA: B1 RNA with A25C, C27G, U29C, C31U
# DNA 1: CAATCTGAATTCCGGTCTCCC
# DNA 2: TGGTGGCTACGACGGGATT
# B17: CGUCCUG (DNA:RNA)
# RNA: GGGAGACCGGAAUUCAGAUUGUCCCGUCCUGUUAAAUCCCGUCGUAGCCACCA
# DNA 1: CAATCTGAATTCCGGTCTCCC
# DNA 2: TGGTGGCTACGACGGGATT
# B18: CGUGUGC (DNA:RNA)
# RNA: B1 RNA with A25C, U26G, C27U, U28G
# DNA 1: CAATCTGAATTCCGGTCTCCC
# DNA 2: TGGTGGCTACGACGGGATT
# B19: CUGUUGU (DNA:RNA)
# RNA: B1 RNA with A25C, C27G, C31U
# DNA 1: CAATCTGAATTCCGGTCTCCC
# DNA 2: TGGTGGCTACGACGGGATT
# B20: AGCAGGG (DNA:RNA)
# RNA: B1 RNA with U26G, U28A, U29G, C31G
# DNA 1: CAATCTGAATTCCGGTCTCCC
# DNA 2: TGGTGGCTACGACGGGATT
# B21: UGAGGUG (DNA:RNA)
# RNA: B17 RNA with C25U, U27A, C28G, C29G
# DNA 1: CAATCTGAATTCCGGTCTCCC
# DNA 2: TGGTGGCTACGACGGGATT
# B22: UCCGUAG (DNA:RNA)
# RNA: B1 RNA with A25U, U26C, U28G, G30A, C31G
# DNA 1: CAATCTGAATTCCGGTCTCCC
# DNA 2: TGGTGGCTACGACGGGATT
# B23: CGUAUGC (DNA:RNA)
# RNA: B1 RNA with A25C, U26G, C27U, U28A
# DNA 1: CAATCTGAATTCCGGTCTCCC
# DNA 2: TGGTGGCTACGACGGGATT
# B24: UGUAUGC (DNA:RNA)
# RNA: B1 RNA with A25U, U26G, C27U, U28A
# DNA 1: CAATCTGAATTCCGGTCTCCC
# DNA 2: TGGTGGCTACGACGGGATT
# B25: UGUAUUG (DNA:RNA)
# RNA: B17 RNA with C25U, C28A, C29U
# DNA 1: CAATCTGAATTCCGGTCTCCC
# DNA 2: TGGTGGCTACGACGGGATT
# B26: UUCUGCU (DNA:RNA)
# RNA: B1 RNA with A25U, U29G, G30C, C31U
# DNA 1: CAATCTGAATTCCGGTCTCCC
# DNA 2: TGGTGGCTACGACGGGATT
# B27: UGUAACC (DNA:RNA)
# RNA: B17 RNA with C25U, C28A, C29A, U30C, G31C
# DNA 1: CAATCTGAATTCCGGTCTCCC
# DNA 2: TGGTGGCTACGACGGGATT
# B28: AGGCGUG (DNA:RNA)
# RNA: B17 RNA with C25A, U27G, C29G
# DNA 1: CAATCTGAATTCCGGTCTCCC
# DNA 2: TGGTGGCTACGACGGGATT
# B29: ACCCAGU (DNA:RNA)
# RNA: B1 RNA with U26C, U28C, U29A, C31U
# DNA 1: CAATCTGAATTCCGGTCTCCC
# DNA 2: TGGTGGCTACGACGGGATT
# B30: GCACAUG (DNA:RNA)
# RNA: B17 RNA with C25G, G26C, U27A, C29A
# DNA 1: CAATCTGAATTCCGGTCTCCC
# DNA 2: TGGTGGCTACGACGGGATT
# B31: GCAUAUG (DNA:RNA)
# RNA: B17 RNA with C25G, G26C, U27A, C28U, C29A
# DNA 1: CAATCTGAATTCCGGTCTCCC
# DNA 2: TGGTGGCTACGACGGGATT
# B32: GCGCGCA (DNA:RNA)
# RNA: B17 RNA with C25G, G26C, U27G, C29G, U30C, G31A
# DNA 1: CAATCTGAATTCCGGTCTCCC
# DNA 2: TGGTGGCTACGACGGGATT
# B33: GCAUGUC (DNA:RNA)
# RNA: B1 RNA with A25G, U26C, C27A, U29G, G30U
# DNA 1: CAATCTGAATTCCGGTCTCCC
# DNA 2: TGGTGGCTACGACGGGATT
# B34: GCGCAUG (DNA:RNA)
# RNA: B17 RNA with C25G, G26C, U27G, C29A
# DNA 1: CAATCTGAATTCCGGTCTCCC
# DNA 2: TGGTGGCTACGACGGGATT
# B35: GUCCGUC (DNA:RNA)
# RNA: B1 RNA with A25G, U28C, U29G, G30U
# DNA 1: CAATCTGAATTCCGGTCTCCC
# DNA 2: TGGTGGCTACGACGGGATT
# B36: AUGUGUG (DNA:RNA)
# RNA: B1 RNA with C27G, U29G, G30U, C31G
# DNA 1: CAATCTGAATTCCGGTCTCCC
# DNA 2: TGGTGGCTACGACGGGATT
# B37: GCGCAUC (DNA:RNA)
# RNA: B17 RNA with C25G, G26C, U27G, C29A, G31C
# DNA 1: CAATCTGAATTCCGGTCTCCC
# DNA 2: TGGTGGCTACGACGGGATT
# B38: GCAUGUG (DNA:RNA)
# RNA: B17 RNA with C25G, G26C, U27A, C28U, C29G
# DNA 1: CAATCTGAATTCCGGTCTCCC
# DNA 2: TGGTGGCTACGACGGGATT
# Target: T1, RBFOX1 RRM
# Test: EMSA; HiTS-Eq, 1 nM pool, 10 min; buffer printed only for the single-RNA assays: 10 mM Tris pH 7.5, 150 mM NaCl, 3.4 mM EDTA, 0.001% NP-40, 30 C
# Conditions: tags: His6 N-terminal (pET28a); label: 5' 32P
# Summary of the method: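 Relative association constants, normalised to the cognate motif, were derived by comparing read counts of each RNA species with those of the control reaction. The RNA sequenced was the free fraction, separated by 8% native PAGE after a 10 min equilibration in 50 µL of 1 nM 5′-radiolabelled RNA (7 randomized nucleotides) with increasing concentrations of purified wild-type or mutant RbFox RRM.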
row,Binder,binding signal
1,B1,0.0138 KA relative to UGCAUGU
2,B2,0.00337 KA relative to UGCAUGU
3,B3,0.013 KA relative to UGCAUGU
4,B4,0.0238 KA relative to UGCAUGU
5,B5,0.0124 KA relative to UGCAUGU
6,B6,0.0132 KA relative to UGCAUGU
7,B7,0.0124 KA relative to UGCAUGU
8,B8,0.0232 KA relative to UGCAUGU
9,B9,0.019 KA relative to UGCAUGU
10,B10,0.0328 KA relative to UGCAUGU
11,B11,0.0333 KA relative to UGCAUGU
12,B12,0.0207 KA relative to UGCAUGU
13,B13,0.0286 KA relative to UGCAUGU
14,B14,0.0351 KA relative to UGCAUGU
15,B15,0.0332 KA relative to UGCAUGU
16,B16,0.0193 KA relative to UGCAUGU
17,B17,0.0127 KA relative to UGCAUGU
18,B18,0.0146 KA relative to UGCAUGU
19,B19,0.0226 KA relative to UGCAUGU

row,Binder,binding signal
1,B20,0.0126 KA relative to UGCAUGU
2,B21,0.0201 KA relative to UGCAUGU
3,B22,0.00757 KA relative to UGCAUGU
4,B23,0.014 KA relative to UGCAUGU
5,B24,0.0374 KA relative to UGCAUGU
6,B25,0.0262 KA relative to UGCAUGU
7,B26,0.0203 KA relative to UGCAUGU
8,B27,0.00753 KA relative to UGCAUGU
9,B28,0.0157 KA relative to UGCAUGU
10,B29,0.00233 KA relative to UGCAUGU
11,B30,0.0141 KA relative to UGCAUGU
12,B31,0.00982 KA relative to UGCAUGU
13,B32,0.0238 KA relative to UGCAUGU
14,B33,0.689 KA relative to UGCAUGU
15,B34,0.843 KA relative to UGCAUGU
16,B35,0.0149 KA relative to UGCAUGU
17,B36,0.0208 KA relative to UGCAUGU
18,B37,0.0246 KA relative to UGCAUGU
19,B38,0.8 KA relative to UGCAUGU
